From PubChem BioAssay
Shown are actives, neighbours in structure and some others; about 6.3% of the full set was active somewhere.
HepG2 viability: HepG2 cytotoxicity, counter-screen for TGF-b inhibitors; actives 0.76% (n = 410,000); Potency, µM (titrated, usually from 46.1 µM), most hits filed as cytotoxic; HepG2 CAGA-GFP viability, ATP luminescence, 18 h
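CellTiter-Glo luminescence gave cytotoxicity after 18 hours at 37 degrees C. The cells were HepG2 CAGA-GFP in 1% FBS DMEM, stimulated with 500 pg/mL TGF-beta after compound addition. %Activity was normalised to no-cell wells (complete cell-killing) and DMSO (no toxicity), and curves were fitted and classified.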
TGFb SMAD3 inh: inhibitors of TGF-b signaling; HepG2 CAGA-GFP TGF-b/SMAD3 reporter, GFP fluorescence, 18 h; TGF-beta stimulated, 500 pg/mL final; Potency, µM (highest dose often 46.1 µM), hits mostly inhibitors; actives 1.2% (n = 410,000); AID 588855; note: nearly all actives have a fitted effect of over 65% in size
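Read-out: total well GFP (ex488/em500-530) summed from mean per-cell fluorescence. Cells: HEPG2 CAGA-GFP, 1% FBS DMEM, 18 h at 37 degrees C with 500 pg/mL final TGF-beta. Unstimulated wells served as the full-inhibition control; stimulated DMSO wells = 0%.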
ATXN2 expr inh: ATXN2 expression inhibition; Potency, µM (highest dose often 57 µM), actives largely listed as inhibitors; actives 0.72% (n = 360,000); HEK-293 ATXN2-luciferase reporter, luminescence, 24 h; note: nearly all actives have a fitted effect of over 55% in size
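ATXN2-luciferase reporter cells (luciferase flanked by upstream and downstream ATXN2 gene portions) were treated 24 h at 37 °C with compounds at up to 57 uM. SteadyGlo luminescence gave expression; GF-AFC fluorescence gave viability.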
S2 tox: cell viability loss in ATXN counter-screen | Potency, µM (doses to about 56.7 µM), usual class: cytotoxic | S2 cells (HEK-293 line with an ATXN2-luciferase reporter) viability, CellTiter-Fluor protease fluorescence, 24 h | actives 0.49% (n = 400,000); note: nearly all actives have a fitted effect of over 40% in size
VP16 counter: inhibits Gal4-VP16 luciferase reporter, ROR gamma counter-screen. Drosophila S2 Gal4-VP16 UAS-luciferase, luminescence, 20 h. Potency, µM (doses to about 53.6 µM), hits mostly inhibitors. actives 3.5% (n = 310,000);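 note: Gal4-VP16 expression switched on by copper sulfate through the metallothionein promoter; nearly all actives have a fitted effect of over 50% in size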
RORg inh: blocks mouse ROR gamma transcriptional activity; P51450; Drosophila S2 Gal4-RORgamma UAS-luciferase reporter, 20 h; Potency, µM (highest dose often 53.6 µM), actives largely listed as inhibitors; actives 5.4% (n = 310,000); AID 2551; note: nearly all actives have a fitted effect of over 60% in size
Target sequence (P51450 whole entry, looked up, the tested form may be a part): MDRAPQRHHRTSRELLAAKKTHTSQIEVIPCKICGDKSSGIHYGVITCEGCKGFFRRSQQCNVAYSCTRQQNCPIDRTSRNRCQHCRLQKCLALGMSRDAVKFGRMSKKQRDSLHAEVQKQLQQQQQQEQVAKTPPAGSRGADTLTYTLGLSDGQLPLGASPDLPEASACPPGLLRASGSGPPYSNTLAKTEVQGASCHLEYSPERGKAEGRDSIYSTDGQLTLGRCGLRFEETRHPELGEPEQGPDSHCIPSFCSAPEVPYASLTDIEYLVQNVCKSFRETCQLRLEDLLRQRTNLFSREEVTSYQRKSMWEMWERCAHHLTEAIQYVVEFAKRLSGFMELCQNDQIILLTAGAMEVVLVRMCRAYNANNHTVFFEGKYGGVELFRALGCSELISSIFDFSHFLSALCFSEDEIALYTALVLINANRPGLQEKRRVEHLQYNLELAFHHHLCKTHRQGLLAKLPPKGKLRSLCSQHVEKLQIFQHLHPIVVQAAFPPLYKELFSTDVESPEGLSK
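Stably transfected Drosophila Schneider cells are the test system, with ROR gamma fused to Gal4 and luciferase under UAS control; luminescence is read after 20 hr of 700 uM copper sulfate induction at ambient temperature.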
Of the large screens only hits and unclear results are named; the others gave an inactive call; ! = not confirmed by another sample. Calls come from the whole dose curve; as a rule, active = well fitted curve in the direction sought with a large enough effect; inconclusive = small, poorly fitted or top-dose-only effect, or another doubt; inactive = no such curve, though single readings can be large; an effect the other way counts as inactive or inconclusive.

COc1ccc(C2CC(O)(c3ccccc3)Oc3c(C)ccc(C)c32)cc1 (centres undefined)	TGFb SMAD3 inh inconclusive, ATXN2 expr inh inconclusive, S2 tox inconclusive, VP16 counter 13µM, RORg inh inconclusive
CC(NC(=O)C1CC1)c1nnc2n1CCN(Cc1cccc(F)c1F)CC2 (centres undefined)	none (no result: HepG2 viability, TGFb SMAD3 inh, ATXN2 expr inh, VP16 counter, RORg inh)
Nc1nc(=S)c2[nH]cnc2[nH]1	HepG2 viability 1.4µM, TGFb SMAD3 inh inconclusive, ATXN2 expr inh 4µM!, S2 tox inconclusive
CCOC(=O)c1cnc(Nc2nc3ccccc3o2)nc1CSc1ncccn1	none (no result: VP16 counter, RORg inh)
Cc1ccc(C(C[N+](=O)[O-])c2c(-c3ccccc3O)[nH][nH]c2=O)cc1 (centres undefined)	HepG2 viability 7.9µM, TGFb SMAD3 inh inconclusive, S2 tox inconclusive, VP16 counter 11µM, RORg inh 5µM
CCCOc1ccc(CN(C(=O)Cc2coc3ccc(CC)cc23)C2CCS(=O)(=O)C2)cc1 (centres undefined)	TGFb SMAD3 inh inconclusive, S2 tox inconclusive (no result: VP16 counter, RORg inh)
CCCN1CCN(c2ncnc3sc(C(=O)Nc4ccc(C(C)C)cc4)c(C)c23)CC1	TGFb SMAD3 inh inconclusive, ATXN2 expr inh inconclusive (no result: S2 tox, VP16 counter, RORg inh)
COc1ccc(OC)c(CC(NC(C)=O)C(=O)NC2CCN(S(=O)(=O)c3ccc(NC(C)=O)cc3)CC2)c1 (centres undefined)	none
Cc1cc(Nc2cc(NC(=O)c3c(Cl)cccc3Cl)ccn2)nc(N)n1	ATXN2 expr inh 7.7µM (no result: HepG2 viability, TGFb SMAD3 inh, S2 tox, VP16 counter, RORg inh)
Cc1ccc(O)c(C(=O)CC(=O)c2ccccc2Cl)c1	VP16 counter 13µM, RORg inh 7.1µM (no result: S2 tox)
CC(C)c1ccc(/C=C/C(=O)NC(=S)NN2CCOCC2)cc1	VP16 counter 4.5µM, RORg inh 4µM
Cc1ccc(C(=O)N/C(=C\c2ccc(-c3ccccc3[N+](=O)[O-])o2)C(=O)NCCN(C)C)cc1	TGFb SMAD3 inh inconclusive, S2 tox inconclusive, VP16 counter 10µM, RORg inh 7.1µM
Cc1ccccc1C(=O)O/N=C/c1c(N2CCOCC2)n(C)c2ccccc12	TGFb SMAD3 inh inconclusive, ATXN2 expr inh inconclusive, VP16 counter 2.8µM, RORg inh 1µM
CC1=C(C(=O)N(C(C)C)C(C)C)CC(CC(=O)NCCCCc2ccccc2)C(=O)N1Cc1ccccc1 (centres undefined)	TGFb SMAD3 inh inconclusive, S2 tox inconclusive (no result: VP16 counter, RORg inh)
COc1ccc(Br)cc1/C=N/NC(=O)c1cc(Br)ccc1O	none (no result: HepG2 viability, TGFb SMAD3 inh, ATXN2 expr inh, S2 tox)
CCOC(=O)C(NCc1ccccn1)(NC(=O)c1cccnc1)C(F)(F)F (centres undefined)	RORg inh 15.8µM
Cc1nn(-c2ccccc2)c(N2CCCC2)c1/C=N/NC(=S)Nc1cc(C(F)(F)F)ccc1Cl	S2 tox inconclusive, VP16 counter 2.8µM, RORg inh 1.8µM
COc1cccc(CC2(CO)CCCN(Cc3ccc(CO)o3)C2)c1 (centres undefined)	none
COc1ccccc1C(=O)Nc1cc(C)c(OCC(=O)N2CCOCC2)c(C)c1	none
O=Cc1c[nH]c2ccc(S(=O)(=O)N3CCCCC3)cc12	none (no result: ATXN2 expr inh, VP16 counter, RORg inh)
Cc1nn(-c2ccccc2)c2sc(-c3n[nH]c(=S)o3)cc12	RORg inh 2.8µM
Cc1ccc(CNC(=O)c2c[nH]c3ccc(S(=O)(=O)Nc4ccc(C(C)C)cc4)cc3c2=O)cc1	HepG2 viability 11µM, TGFb SMAD3 inh inconclusive (no result: ATXN2 expr inh, S2 tox, VP16 counter, RORg inh)
CCCCN=C(Nc1ccc(Cl)cc1)c1cccnc1	none (no result: ATXN2 expr inh, S2 tox)
Cc1csc2c(N3CCN(C(=S)Nc4ccc(C(F)(F)F)cc4)CC3)ncnc12	TGFb SMAD3 inh inconclusive, VP16 counter inconclusive (no result: ATXN2 expr inh)
CCC(CC)C1C(C#N)=C(N)Oc2n[nH]c(C)c21 (centres undefined)	none
COc1cccc(CNC(=O)c2c(C)oc3ncnc(N4CCOCC4)c23)c1	none (no result: ATXN2 expr inh, S2 tox, VP16 counter, RORg inh)
CN(C)CCNC(=O)/C(=C/c1ccc(-c2cccc(Cl)c2)o1)NC(=O)c1ccccc1	VP16 counter inconclusive, RORg inh 3.2µM
Cc1ccc(Nc2nc(-c3cccs3)cs2)nc1	TGFb SMAD3 inh inconclusive, VP16 counter 12.6µM, RORg inh 11.2µM
COc1ccc(NC(=O)c2cccc3c(-c4cnn(C)c4)coc23)cc1	none (no result: VP16 counter, RORg inh)
Cn1c(SCc2ccccc2)nccc1=O	none (no result: VP16 counter, RORg inh)
CCOC(=O)Cc1cc(=O)n2[nH]c(C)c(-c3ccc(Cl)cc3)c2n1	ATXN2 expr inh inconclusive, VP16 counter inconclusive, RORg inh 11µM
Cc1cc(Nc2ccccc2F)n2nc(-c3ccccc3)nc2n1	TGFb SMAD3 inh inconclusive (no result: VP16 counter, RORg inh)
CC(C)c1ccc(C2Sc3ccccc3NC3=C2C(=O)c2ccccc23)cc1 (centres undefined)	none (no result: TGFb SMAD3 inh, ATXN2 expr inh, S2 tox, VP16 counter, RORg inh)
COc1ccc(C(=O)Nn2c(SCC(=O)NCc3ccco3)nc3ccccc3c2=O)cc1	ATXN2 expr inh inconclusive, VP16 counter 8.9µM, RORg inh 10µM
CCN(CC)CCCNC(=O)c1nn(C)c2c1CS(=O)(=O)c1ccccc1-2	none (no result: VP16 counter, RORg inh)
CCN(CC)S(=O)(=O)c1ccc2c(c1)N(CC(=O)Nc1c(C)cc(C)cc1C)C(=O)C1CCCN21 (centres undefined)	none (no result: ATXN2 expr inh, S2 tox, VP16 counter, RORg inh)
COc1ccc(-n2c(COc3ccc(C)cc3)nnc2SCC(N)=O)cc1	RORg inh 11.2µM
Cc1cc(C)nc(-n2nc(C)cc2NC(=O)CN2CCc3ccccc3C2)n1	ATXN2 expr inh inconclusive, S2 tox inconclusive, VP16 counter 2.82µM, RORg inh 0.794µM
Cc1ccc(NC(=S)N/N=C/c2c(C)nn(-c3ccccc3)c2N2CCCC2)cc1	VP16 counter 0.1µM, RORg inh inconclusive
Cc1ccccc1-n1c(=S)[nH]c2nc3c(cc2c1=O)COC(C)(C)C3	VP16 counter 11µM, RORg inh 5µM
CC(C)C[C@@H](COCc1cccc(C(F)(F)F)c1)N1CCN(C(=O)c2ccc(C(F)(F)F)cc2)CCC1=O	ATXN2 expr inh inconclusive, S2 tox 28µM (no result: HepG2 viability, TGFb SMAD3 inh, VP16 counter, RORg inh)
CCOC(=O)c1cnc2ccccc2c1NCc1ccco1	TGFb SMAD3 inh inconclusive, VP16 counter inconclusive, RORg inh 6.3µM (no result: ATXN2 expr inh)
Cc1ccc(NC(=O)c2cncc(Br)c2)cc1S(=O)(=O)N(C)C	none
CC(C)NC(=O)c1cn(C2CCC(NC(=O)C(C)(C)C)CC2)nn1 (centres undefined)	none (no result: HepG2 viability, TGFb SMAD3 inh, ATXN2 expr inh, VP16 counter, RORg inh)
COc1cc2ccccc2cc1C(=O)N1CCN(c2nc3c(F)cc(F)cc3s2)CC1	TGFb SMAD3 inh 7.1µM, ATXN2 expr inh inconclusive (no result: VP16 counter, RORg inh)
Cc1cc(NC(=O)CSc2nc3ccccc3c(=O)n2Cc2ccc(F)cc2)no1	RORg inh inconclusive
COc1ccc2c(c1)c(=O)c(C(=O)c1ccc(F)cc1)cn2CC(=O)Nc1ccc2c(c1)OCCO2	none (no result: VP16 counter, RORg inh)
Cc1ccc(O)c(C(=O)CC(=O)c2ccc(C(C)(C)C)cc2)c1	S2 tox inconclusive, VP16 counter 5µM, RORg inh 5.6µM
O=C(Nc1ccc(OC(F)F)c(Cl)c1)Nc1ccc2c(c1)OCO2	HepG2 viability 11.2µM, TGFb SMAD3 inh inconclusive, S2 tox inconclusive
O=C(CCCn1c(=S)[nH]c2ccc(Br)cc2c1=O)NCc1ccccn1	RORg inh inconclusive
COc1cccc2sc(Nc3nnc(-c4cccs4)o3)nc12	VP16 counter 2µM, RORg inh 1.41µM
COc1ccc(C2C(C(C)=O)=C(O)C(=O)N2CCc2c[nH]c3ccccc23)cc1OC (centres undefined)	none
COc1ccc(NC(=O)Cn2nc(C)c3c(C)n(-c4ccccc4)nc3c2=O)cc1OC	S2 tox inconclusive (no result: VP16 counter, RORg inh)
CCNC(=O)c1c(NC(=O)c2nc(SCC)ncc2Cl)sc2c1CCCC2	none (no result: ATXN2 expr inh, S2 tox, VP16 counter, RORg inh)
